# Measured values taken from PubChem BioAssay AID1851 (National Center for Advancing Translational Sciences (NCATS), 2009).
# Several values for one entry are separate records, joined by “and”; a condition that tells them apart may be missing. Equal entries are not always repeated. Screen size: about 16,000 compounds; about 4,000 (25%) were called active. Not shown: some 26% with an inconclusive outcome. Calls follow the shape of the dose curve; as a rule, active = well fitted curve in the direction sought with a large enough effect; inconclusive = small, poorly fitted or top-dose-only effect, or effect the other way; inactive = no such curve, though single readings can be large or run the other way. A selection follows.
# Target: Cytochrome P450 2C9 (Homo sapiens) (UniProt P11712)
# Assay: Cytochrome panel assay with activity outcomes
# Conditions: recombinant CYP, pro-luciferin dealkylation, luminescence, p450-cyp2c9; series mostly up to 57.1 µM
# % is scaled to controls: 0 for no effect and ±100 for the full control effect.
# Cytochrome P450 2C9 (Homo sapiens), sequence (P11712 whole entry, looked up): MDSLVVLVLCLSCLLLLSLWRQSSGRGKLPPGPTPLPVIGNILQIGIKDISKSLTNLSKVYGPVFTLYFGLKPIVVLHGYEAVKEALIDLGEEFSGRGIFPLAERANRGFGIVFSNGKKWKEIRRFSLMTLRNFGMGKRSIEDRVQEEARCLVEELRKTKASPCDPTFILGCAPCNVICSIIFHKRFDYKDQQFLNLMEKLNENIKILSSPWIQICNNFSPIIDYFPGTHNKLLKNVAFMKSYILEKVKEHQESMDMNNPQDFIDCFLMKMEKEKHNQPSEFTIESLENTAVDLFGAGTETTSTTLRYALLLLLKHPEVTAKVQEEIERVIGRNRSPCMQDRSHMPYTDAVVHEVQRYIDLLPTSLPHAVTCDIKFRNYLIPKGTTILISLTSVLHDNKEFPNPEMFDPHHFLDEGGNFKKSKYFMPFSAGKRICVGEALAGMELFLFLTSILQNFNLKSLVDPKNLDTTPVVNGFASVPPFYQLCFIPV
Structure (SMILES),AC50,"activity, negative = inhibition"
Fc1ccc(Nc2ncnc3ccc(-c4ccoc4)cc23)cc1,,-12.3% [at 2.29 µM] (inactive)
CC1(C)Oc2ccc(C#N)cc2[C@H](N2CCCC2=O)[C@H]1O,inactive,
O=S(=O)(C[C@H](O)C(Cl)(Cl)Cl)NNc1ccccc1,,-2.23% [at 11.4 µM] (inactive)
CN(C)c1ncc2nc(-c3ccccc3)c(=O)n(C)c2n1,10 µM (active),
Cc1ccc(OCC(=O)Nn2cnc3ccccc32)cc1,inactive,
CC(=O)NCCc1c[nH]c2ccc(O)cc12,inactive,
CNc1cc(-c2c(C)noc2C)ncn1,,9.86% [at 2.29 µM] (inactive)
O=C(COc1ccccc1Cl)NC(=S)Nc1cccc(NC(=O)c2ccccc2Cl)c1,0.794 µM (active),
Cc1ccccc1NC(=O)c1cnc(Nc2nc3ccccc3s2)nc1C,inactive,
Cc1c(NC(=O)NC(C)N2C(=O)C3C4C=CC(C4)C3C2=O)c(=O)n(-c2ccccc2)n1C (stereo not given),inactive,
O=C(O)CNC(=O)c1ccccc1O,,1.11% [at 11.4 µM] (inactive)
COC(=O)CNC(=O)/C=C/c1ccc(OC)cc1,inactive,
Cc1cc(C)cc(OCC(=O)NNC(=O)c2cc(C)[nH]n2)c1,28.2 µM (active),
CC(=O)N1CCC[C@@]2(CCN(c3ccncc3)C2)C1,inactive,
CCNc1ncc2nc(-c3cn(C)c4ccccc34)c(=O)n(Cc3cccs3)c2n1,20 µM (active),
O=C(CN(Cc1ccccc1)S(=O)(=O)c1ccc2c(c1)OCCO2)N/N=C/c1ccc(F)cc1,14.1 µM (active),
Cc1cccc(NC(=O)Cn2cccc2)c1,inactive,
NC1=C2NC=N[C@@H]2N(C/C=C\c2ccccc2)C=N1,,1.29% [at 11.4 µM] (inactive)
O=C1CC(c2ccccc2)Cc2nc(N3CCc4ccccc4C3)ncc21 (stereo not given),4.47 µM (active),
N=c1c(C(=O)NC2CCCC2)cc2c(=O)n3ccccc3nc2n1C1CCCC1,inactive,
CC(=O)OC1CCC(OC(C)=O)c2c1n([O-])c(C)c(C)[n+]2=O (stereo not given),inactive,
COc1cccc(C(=O)Nc2ccc(NC(=O)c3ccco3)cn2)c1,14.1 µM (active),
Nc1cc(Cl)nc(N/N=C/c2ccccc2[N+](=O)[O-])n1,inactive,
O=c1c(-c2cccc(Cl)c2)nc2cncnc2n1C1CC1,inactive,

Structure (SMILES),AC50,"activity, negative = inhibition"
COCCCNC(=O)CCC(=O)Nc1ccc2nc(N3CCOCC3)cc(C)c2c1,inactive,
Clc1ccc(COC(Cn2ccnc2)c2ccc(Cl)cc2Cl)c(Cl)c1 (stereo not given),0.316 µM (active),
COc1ccc(C(=O)N2CCC[C@@]3(CCN(CC(C)C)C3)C2)cc1,inactive,
CSc1c(-c2ccccc2)nc2ccccc2c1C(=O)O,inactive,
N[C@@H](Cc1cnc[nH]1)C(=O)O,inactive,
O=C(CCc1ccccc1)NNC(=S)NC(=O)c1ccccc1,15.8 µM (active),
COc1ccc(-c2nc(N)c3ncn([C@H]4O[C@@H](CO)[C@@H](O)[C@@H]4O)c3n2)cc1,,8.82% [at 11.4 µM] (inactive)
COC(=O)N1CCC2(CC1)CN(c1ccccc1)C2,inactive,
Cc1cc(C)n(-c2cc(N3CCN(C(=O)c4ccc(C(C)(C)C)cc4)CC3)ccc2[N+](=O)[O-])n1,3.98 µM (active),
COc1ccc(C(=O)N2CCC3(CC2)CCN(c2ncccn2)CC3)cc1,inactive,
COc1ccc(NC(=O)CC#N)cc1OC,inactive,
COc1ccc(-c2nnn(CC(=O)NCCc3c[nH]c4ccccc34)n2)cc1OC,4.47 µM (active),
S=C(S)O[C@@H]1C[C@@H]2C[C@H]1[C@@H]1CCC[C@H]21,3.98 µM (active),
CC(C)(C)NC[C@H](O)c1cc(O)cc(O)c1,,-0.81% [at 25.6 µM] (inactive)
COc1ccccc1N1CCN(C[C@@H](O)COc2cccc3ccccc23)CC1,,18.2% [at 25.6 µM] (inactive)
O=S(=O)(Nc1ccc2oc(-c3ccccc3)nc2c1)c1ccccc1,0.794 µM (active),
NC(=O)c1ccc[n+](CC(=O)OCCC23CC4CC(CC(C4)C2)C3)c1,inactive,
COc1ccc(-c2ccc(N)[n+](CCCC(=O)O)n2)cc1,inactive,
CCNC(=S)NNC(=O)c1cccc(Br)c1,inactive,
CN(C)CC[C@H](c1ccc(Br)cc1)c1ccccn1,inactive,
CCCCN1CCCC[C@H]1C(=O)Nc1c(C)cccc1C,inactive,
N#Cc1c2n(c3c(=S)nc[nH]c13)CCCCC2,17.8 µM (active),
Cc1cnc(CNc2ccnc(-c3ccc(N(C)C)cc3)n2)cn1,,1.73% [at 2.29 µM] (inactive)
CCOC(=O)C(C)CC(C)C(=O)N1CCOCCN(C(=O)C(C)CC(C)C(=O)OCC)CCOCC1 (stereo not given),inactive,

Structure (SMILES),AC50,"activity, negative = inhibition"
Oc1c(CN2CCCCC2)cc(Br)c2cccnc12,inactive,
O=C(OC(C(=O)NC1CCCC1)c1ccncc1)C1=Cc2ccccc2OC1 (stereo not given),2.82 µM (active),
C=C[C@@]1(C)CC(=O)[C@@]2(O)[C@@]3(C)[C@@H](O)CCC(C)(C)[C@@H]3[C@H](OC(=O)CCN(C)C)[C@H](OC(C)=O)[C@@]2(C)O1,0.126 µM (active),
CCOC(=O)c1oc2ccccc2c1NC(=O)c1ccc(S(=O)(=O)N(C)C)cc1,0.562 µM (active),
Nc1[nH]nc2nc3ccccc3nc12,2 µM (active),
Cc1ccc(S(=O)(=O)NCCSc2nnnn2C)cc1,inactive,
COc1ccccc1CNCc1cccs1,inactive,
CC(=O)Nc1ccc(NC(=O)C2CCN(S(=O)(=O)c3cccc4nonc34)CC2)cc1,inactive,
COC(=O)[C@@]1(Cc2ccc(OC)cc2)[C@H]2c3cc(C(=O)N4CCCC4)n(Cc4cc(F)cc5c4OCOC5)c3C[C@H]2CN1C(=O)c1ccccc1,6.31 µM (active),
C/C(=N\NC(=O)c1ccccc1C)c1ccc(NC(=O)c2cccs2)cc1,14.1 µM (active),
CC(=O)NNC(=O)N1Cc2ccccc2Oc2ccc(Cl)cc21,inactive,
OCCNc1nc(SCc2ccccc2)nc2sc3c(c12)CCC3,7.94 µM (active),
CC(=O)N1CCC2(CC1)CCN(c1ccccn1)CC2,inactive,
COc1cccc(OC)c1OCCCN1CCOCC1,inactive,
COc1ccccc1CN1CCCC2(CCN(C(C)=O)CC2)C1,inactive,
O=C1C=C(NCCN2CCOCC2)CC(c2ccccc2)C1 (stereo not given),inactive,
O=C(NN=C1C2CC3CC(C2)CC1C3)c1ccncc1,inactive,
COc1ccc(Br)c2c1C[C@H](C(=O)O)CC2,,-27.4% [at 11.4 µM] (inactive)
CCOc1ccc(C(=O)NC(=S)N(Cc2ccccc2)Cc2ccccc2)cc1,10 µM (active),
COC(=O)[C@@]1(Cc2ccc(OC)cc2)[C@H]2c3cc(C(=O)N4CCCC4)n(Cc4ccc(Cl)c(C(F)(F)F)c4)c3C[C@H]2CN1C(=O)c1ccccc1,20 µM (active),
CN(Cc1ccccc1)S(=O)(=O)c1ccc(OCC(=O)N2CCOCC2)cc1,14.1 µM (active),
O=P(O)(O)O[C@@H]1O[C@H](CO)[C@@H](O)[C@H](O)[C@@H]1O,,8.79% [at 11.4 µM] (inactive)
CC(C(=O)NC1CCCC1)N(C(=O)c1ccc(-c2ccccc2)[nH]1)c1ccccc1F (stereo not given),5.01 µM (active),
c1c[nH]c(CN2CCOCC2)n1,,-9.4% [at 11.4 µM] (inactive)

Structure (SMILES),AC50,"activity, negative = inhibition"
COc1ccccc1CN1CC[C@@]2(CCCN(S(=O)(=O)c3ccccc3)C2)C1,inactive,
CCOC(=O)C1=C(N)Oc2ccc(Br)cc2[C@@H]1[C@@H](C#N)C(=O)OCC,inactive,
CC(=O)Nc1ccc(-c2nnc(SCC(=O)c3ccc4c(c3)Cc3ccccc3-4)n2C)cc1,12.6 µM (active),
CCn1nc2cc(C(=O)NCC34CC5CC(CC(C5)C3)C4)ccc2c1OC,14.1 µM (active),
O=S(=O)(N/N=C\c1cccn1-c1ccccc1)c1ccc2ccccc2c1,inactive,
CN(C(=O)COc1cccc(Br)c1)C1CCS(=O)(=O)C1 (stereo not given),inactive,
CS(=O)(=O)N(CC(=O)Nc1c(F)cccc1F)c1ccc(C23CC4CC(CC(C4)C2)C3)cc1,3.98 µM (active),
O=C(CC(=O)NN=C1CCCC1)NCCc1ccccc1,inactive,
COc1ccc2[nH]cc(CCNc3cc(-c4cccc(C#N)c4)ncn3)c2c1,,-22.1% [at 2.29 µM] (inactive)
O=C(c1ccc(Cl)cc1)N1CCCC(c2ccccc2)=N1,10 µM (active),
COc1ccc(-c2ccc(=N)n(CCCC(=O)O)n2)cc1,3.16 µM (active),
CCOC(=O)c1[nH]c2cc(OC)c(OC)cc2c1NC(=O)c1ccc2c(c1)OCO2,inactive,
OCCN(CO)CO,,-10.4% [at 11.4 µM] (inactive)
COc1ccccc1-c1cncnc1NCc1cnc(C)cn1,,14.1% [at 2.29 µM] (inactive)
CC(C)CCNc1ncnc2[nH]ncc12,,6.22% [at 11.4 µM] (inactive)
O=C(NCCN1CCCC1)C1(S(=O)(=O)c2ccc(Cl)cc2)CC1,inactive,
CCOc1ccc(-c2nnc(-c3ccncc3)o2)cc1,12.6 µM (active),
O=C(NNC(=O)C1CCCCC1)c1cnccn1,inactive,
C[C@H](O/N=C1/[C@H]2O[C@@H]2[C@@H](O)[C@H]2[C@H]1CCn1c(=O)n(-c3ccccc3)c(=O)n12)c1cn([C@H](CO)Cc2ccccc2)nn1,,-5.06% [at 11.4 µM] (inactive) and -0.376% [at 11.4 µM] (inactive)
O=C(c1ccncc1)N1CCC2(CCCN(Cc3ccncc3)C2)CC1,5.01 µM (active),
O=C1C(=O)c2ccccc2C(O)=C1C1CCC(c2ccc(Cl)cc2)CC1 (stereo not given),2 µM (active),
Cc1ccc(SCc2[nH]nc3c2C(C(C)C)C(C#N)=C(N)O3)cc1 (stereo not given),7.08 µM (active),
CC1CCN(c2ccccc2NC(=S)NC(=O)c2cccs2)CC1,5.01 µM (active),
